The record followed here is PubChem BioAssay (NCATS).

The viability is a read-out of living cells in per cent, often relative to untreated cells.

Records with an inconclusive call do not appear. Unmarked numbers belong to inactive results. Active and inactive are the calls of the source. Calls come from the whole dose curve; as a rule, active = well fitted cell-killing curve with a large enough effect; inconclusive = small, poorly fitted or top-dose-only effect, or effect the other way; inactive = no such curve, though single readings can be large or run the other way. Non-standard residues stand in square brackets, D forms with d. Residues, ends and D or L forms follow the SMILES beside them. *: point of attachment. Sta = CC(C)C[C@H](N)[C@@H](O)CC(=O)O; Isovaleryl = CC(C)CC(=O)*

A short description of test [1]: Quantitative High-Throughput drug screen in 47 multiple myeloma cell lines against the NCATS MIPE library collection: OCIMY7_PLB cell viability assay (AID 1918987). Note: nearly all actives have a fitted effect of over 65% in size. The conditions noted are these: OCI-MY7 myeloma viability, CellTiter-Glo ATP, 48 h; series mostly up to 45.8 µM. The method in brief:
(§1)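 Viability after 48 h drug exposure was measured as ATP-dependent luminescence. Cells, 500 per well, sat at 37 °C under 5% CO2; DMSO wells set 100%, media-only wells 0%.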
For orientation: ATP-based viability assays read luminescence as a measure of living cells.

A short description of test [2]: Quantitative High-Throughput drug screen in 47 multiple myeloma cell lines against the NCATS MIPE library collection: OPM1_PLB cell viability assay (AID 1918989). Note: nearly all actives have a fitted effect of over 40% in size. The settings on record: CellTiter-Glo, 48 h; series mostly up to 45.8 µM. The method in brief: as §1
Test [3] in a line: Quantitative High-Throughput drug screen in 47 multiple myeloma cell lines against the NCATS MIPE library collection: XG6_PLB cell viability assay (AID 1919865). Note: nearly all actives have a fitted effect of over 40% in size. The conditions noted are these: XG6 myeloma viability, CellTiter-Glo ATP luminescence, 48 h; series mostly up to 45.8 µM. The method in brief:
as §1

Test [4] in a line: Quantitative High-Throughput drug screen in 47 multiple myeloma cell lines against the NCATS MIPE library collection: VP6_DJ cell viability assay (AID 1919867). Note: nearly all actives have a fitted effect of over 40% in size. The conditions noted are these: ATP luminescence, 48 h; series mostly up to 45.8 µM. The method in brief:
as §1

Test [5] is described as follows: Quantitative High-Throughput drug screen in 47 multiple myeloma cell lines against the NCATS MIPE library collection: PE2_PLB cell viability assay (AID 1919869). Note: nearly all actives have a fitted effect of over 35% in size. The conditions noted are these: PE2_PLB myeloma cells viability, ATP luminescence, 48 h; series mostly up to 45.8 µM. The method in brief:
as §1

The nature of test [6]: Quantitative High-Throughput drug screen in 47 multiple myeloma cell lines against the NCATS MIPE library collection: RPMI8226_ATCC cell viability assay (AID 1919871). Note: nearly all actives have a fitted effect of over 30% in size. The conditions noted are these: RPMI8226 myeloma viability, CellTiter-Glo ATP luminescence, 48 h; series mostly up to 45.8 µM. The method in brief:
as §1

Test [7] in a line: Quantitative High-Throughput drug screen in 47 multiple myeloma cell lines against the NCATS MIPE library collection: OPM2_DSMZ cell viability assay (AID 1919872). Note: nearly all actives have a fitted effect of over 30% in size. The conditions noted are these: OPM2 myeloma viability, CellTiter-Glo ATP luminescence, 48 h; series mostly up to 45.8 µM. The method in brief: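 We plated 500 myeloma cells per well, pinned in MIPE 4.0 compounds, and incubated for 48 hours at 37C. ATP was then quantified with CellTiter-Glo, with DMSO and media-only wells defining 100% and 0%.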

The nature of test [8]: Quantitative High-Throughput drug screen in 47 multiple myeloma cell lines against the NCATS MIPE library collection: KMS11_JCRBsus cell viability assay (AID 1919873). Note: nearly all actives have a fitted effect of over 50% in size. The settings on record: KMS11 myeloma viability, CellTiter-Glo ATP luminescence, 48 h; series mostly up to 45.8 µM. Put shortly: as §1
A short description of test [9]: Quantitative High-Throughput drug screen in 47 multiple myeloma cell lines against the NCATS MIPE library collection: KMS28BM_JCRB cell viability assay (AID 1919874). Note: nearly all actives have a fitted effect of over 35% in size. The settings on record: CellTiter-Glo ATP, 48 h; series mostly up to 45.8 µM. The method in brief: as §1
The nature of test [10]: Quantitative High-Throughput drug screen in 47 multiple myeloma cell lines against the NCATS MIPE library collection: XG1_PLB cell viability assay (AID 1919866). Note: nearly all actives have a fitted effect of over 35% in size. The settings on record: CellTiter-Glo ATP, 48 h; series mostly up to 45.8 µM. Put shortly:
as §1

Test [11] in a line: Quantitative High-Throughput drug screen in 47 multiple myeloma cell lines against the NCATS MIPE library collection: SKMM1_PLB cell viability assay (AID 1919863). Note: nearly all actives have a fitted effect of over 35% in size. The settings on record: SKMM1 myeloma viability, CellTiter-Glo ATP, 48 h; viability: hits give low values. Put shortly:
as §1

Test [12] is described as follows: Quantitative High-Throughput drug screen in 47 multiple myeloma cell lines against the NCATS MIPE library collection: PCM6_Riken cell viability assay (AID 1919870). Note: nearly all actives have a fitted effect of over 30% in size. The settings on record: CellTiter-Glo ATP, 48 h; series mostly up to 45.8 µM. The method in brief: as §1
Test [13] in a line: Quantitative High-Throughput drug screen in 47 multiple myeloma cell lines against the NCATS MIPE library collection: OCIMY5_PLB cell viability assay (AID 1918988). Note: nearly all actives have a fitted effect of over 65% in size. The conditions noted are these: OCI-MY5 myeloma viability, ATP luminescence, 48 h; series mostly up to 45.8 µM. The method in brief:
as §1

Test [14] can be described thus: Quantitative High-Throughput drug screen in 47 multiple myeloma cell lines against the NCATS MIPE library collection: U266_ATCC cell viability assay (AID 1919864). Note: nearly all actives have a fitted effect of over 35% in size. The conditions noted are these: U266 myeloma viability, CellTiter-Glo ATP luminescence, 48 h; series mostly up to 45.8 µM. Put shortly: as §1
Potency is the fitted concentration of half-maximal effect.

Take `Nc1nc(Cl)nc2c1ncn2[C@H]1C[C@H](O)[C@@H](CO)O1`: the Potency in test [1] was 0.001 µM (active); in [2], 18.7 µM (active); in test [3] it was 0.935 µM (active); in [4], 3.72 µM (active); in [5] it was 14.8 µM (active); in test [8] it was 5.26 µM (active). Moreover, in test [9], the Potency is 4.18 µM (active). The Potency entry in [6] and in test [7] was “inactive” throughout.

As for `CC(C)CC(=O)N[C@H](C(=O)N[C@H](C(=O)N[C@@H](CC(C)C)[C@@H](O)CC(=O)N[C@@H](C)C(=O)N[C@@H](CC(C)C)[C@@H](O)CC(=O)O)C(C)C)C(C)C` (Isovaleryl-VV[Sta]A[Sta]-OH), the Potency entry in test [1], in test [2], in test [3], in test [5], in test [7] and in test [8] was “inactive” each time. The Potency result in test [9] is “inactive”. Also, the Potency in [10] was 16.6 µM (active).

On to `Cn1c(NCCN(CCO)CCCc2ccc([N+](=O)[O-])cc2)cc(=O)n(C)c1=O`, for which the Potency result in test [1], in test [6] and in [7] was “inactive” each time. Moreover, the viability in test [11] was 107%. In addition, the Potency in test [3] was 20.9 µM (active); in test [10], 26.4 µM (active); in test [4], 18.7 µM (active).

In the case of `CC(C)c1nc(CN(C)C(=O)N[C@H](C(=O)N[C@@H](Cc2ccccc2)C[C@H](O)[C@H](Cc2ccccc2)NC(=O)OCc2cncs2)C(C)C)cs1`, the Potency in test [1] and in [7] was 20.9 µM (active) throughout. Also, the Potency entry in test [2], in [3], in [10] and in test [12] was “inactive” throughout.

As to `CC[C@]1(O)C[C@H]2CN(CCc3c([nH]c4ccccc34)[C@@](C(=O)OC)(c3cc4c(cc3OC)N(C=O)[C@H]3[C@@](O)(C(=O)OC)[C@H](OC(C)=O)[C@]5(CC)C=CCN6CC[C@]43[C@@H]65)C2)C1`, the Potency was 0.0235 µM (active) in [1]; 0.0053 µM (active) in test [2]; 0.0053 µM (active) in [11]; 0.0093 µM (active) in test [6]; 0.003 µM (active) in [7]. In addition, the Potency entry in test [3] was “inactive”.

For the compound `CCCCc1ccc2nc(NC(=O)OC)[nH]c2c1`, the Potency is 0.0037 µM (active) in [13]; 0.0209 µM (active) in test [2]; 0.0469 µM (active) in test [11]; 0.743 µM (active) in test [14]; 0.0047 µM (active) in test [4]; 0.0418 µM (active) in [5]. Moreover, the Potency in [12] was 0.0935 µM (active); in [6], 0.418 µM (active); in test [7], 0.0166 µM (active); in test [8], 0.0033 µM (active).

As to `Cc1cc(=O)oc2cc(O)ccc12`, the Potency entry in test [13], in [2], in test [14], in test [3], in test [10] and in [5] was “inactive” throughout. Also, the Potency result in test [6], in test [7], in [8] and in test [9] was “inactive” throughout. The viability in test [11] was 114%.

Take `NNc1nncc2ccccc12`: the Potency entry in [1], in test [2], in [14], in [3], in test [10] and in test [5] was “inactive” each time. Besides, the Potency result in test [12], in test [6], in test [7], in test [8] and in [9] was “inactive” in each case. The viability in test [11] was 116%.

As to `CCCCC(CC)COC(=O)C(C#N)=C(c1ccccc1)c1ccccc1` (stereo not given), the Potency result in test [1], in [2], in test [10], in test [4], in [5] and in [12] was “inactive” throughout. Besides, the Potency entry in test [7], in test [8] and in test [9] was “inactive” each time. Moreover, in test [11], the viability is 130%.

With `Cc1ccc(C)c(OCCCC(C)(C)C(=O)O)c1`, the Potency in [1] is 18.7 µM (active); in test [3], 9.35 µM (active); in [10], 16.6 µM (active); in test [4] it was 7.43 µM (active); in test [12] it was 8.33 µM (active). Also, the viability in test [11] was 118%. Further, the Potency entry in [6], in test [7], in test [8] and in test [9] was “inactive” throughout.

Turning to `Nc1cc(C(Cl)=C(Cl)Cl)c(S(N)(=O)=O)cc1S(N)(=O)=O`, the Potency in test [1] and in [3] was 11.8 µM (active) in each case. In addition, the Potency entry in test [2], in test [14], in test [5], in test [12], in test [6] and in test [7] was “inactive” each time.

Regarding `C[C@H](Cc1ccc(O)c(O)c1)[C@@H](C)Cc1ccc(O)c(O)c1`, the Potency in test [13] was 16.6 µM (active); in test [2], 26.4 µM (active); in [11], 18.7 µM (active); in test [14] it was 16.6 µM (active); in test [3], 11.8 µM (active); in test [10], 20.9 µM (active). The Potency in test [4] is 16.6 µM (active); in [5] it was 11.8 µM (active); in test [12], 18.7 µM (active); in test [6] it was 10.5 µM (active); in test [7], 18.7 µM (active); in [8] it was 18.7 µM (active). The Potency in [9] is 23.5 µM (active).

Take `CCC(C)(Oc1ccc(C2(c3ccc(OC(C)(CC)C(=O)O)cc3)CCCCC2)cc1)C(=O)O` (stereo not given): the Potency entry in test [13], in test [2], in test [14], in [3], in test [10] and in [4] was “inactive” each time. For the same compound, the Potency result in test [5], in test [6], in test [7] and in [8] was “inactive” throughout. Further, the viability in test [11] was 130%.

With `CN1CCC(=C2c3ccccc3CCc3sccc32)CC1`, the Potency entry in [13], in test [3], in test [5] and in test [7] was “inactive” throughout. In addition, the Potency is 18.7 µM (active) in test [2], 18.7 µM (active) in test [10], 16.6 µM (active) in [6] and 10.5 µM (active) in [9]. The viability in [11] is 99.6%.

Regarding `COC(=O)C1=C(C)NC(C)=C(C(=O)OCCCN2CCC(c3ccccc3)(c3ccccc3)CC2)C1c1cccc([N+](=O)[O-])c1` (stereo not given), the Potency result in [1], in test [3], in test [10], in [4], in [5] and in test [12] was “inactive” each time. Further, the Potency entry in [7], in test [8] and in [9] was “inactive” in each case. In addition, the viability in [11] is 122%.

Take `CCOC(=O)C(C)Oc1cccc2c(=O)n(CC(=O)Nc3ccc4c(c3)OCCO4)ccc12` (stereo not given): the Potency entry in test [1], in test [3], in test [10], in test [5], in test [12] and in test [6] was “inactive” in each case. For the same compound, the Potency entry in test [8] and in [9] was “inactive” throughout.

In the case of `Cc1c(C(=O)NN2CCCCC2)nn(-c2ccc(Cl)cc2Cl)c1-c1ccc(Cl)cc1`, the Potency in [1] is 16.6 µM (active); in test [3], 26.4 µM (active); in test [10], 26.4 µM (active); in test [12], 26.4 µM (active); in test [8], 23.5 µM (active); in test [9], 23.5 µM (active).

On to `O=c1ccc2ccc(O)c(O)c2o1`, for which the Potency in test [1] was 8.33 µM (active); in test [2], 18.7 µM (active); in test [14], 9.35 µM (active); in [10], 4.18 µM (active); in test [4] it was 11.8 µM (active); in [5], 13.2 µM (active). The Potency in test [12] is 13.2 µM (active). For the same compound, the Potency result in [6], in [7], in [8] and in [9] was “inactive” each time.
